Bioassay records (PubChem BioAssay)
CYP2C9 activ = CYP2C9 (human) activation. P11712. recombinant CYP2C9, luciferin-H conversion, luminescence; hits give high values; factor 1 = untreated enzyme, 0 = blocked. activation factor at 5 µM. 96,000 compounds, 1.4% hits;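 active means activation factor of 2 or more for CYP2C9 at a 5 µM dose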;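 further: 0 = sulfaphenazole-blocked wells and 1 = vehicle-only wells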
CYP2C19 inhib = human CYP2C19 inhibition; inhibition, % at 5 µM; 96,000 compounds, 21% hits; CYP2C19 Supersomes, luciferin-H EGE luminescence, 30 min;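 active means CYP2C19 inhibition above a set limit at 5 µM in the primary screen, cut at about 50% in these data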;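 further: plate controls were negative control wells for no effect and 2.5 mM tranylcypromine positive control for full effect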
Target sequence (P33261 whole entry, looked up): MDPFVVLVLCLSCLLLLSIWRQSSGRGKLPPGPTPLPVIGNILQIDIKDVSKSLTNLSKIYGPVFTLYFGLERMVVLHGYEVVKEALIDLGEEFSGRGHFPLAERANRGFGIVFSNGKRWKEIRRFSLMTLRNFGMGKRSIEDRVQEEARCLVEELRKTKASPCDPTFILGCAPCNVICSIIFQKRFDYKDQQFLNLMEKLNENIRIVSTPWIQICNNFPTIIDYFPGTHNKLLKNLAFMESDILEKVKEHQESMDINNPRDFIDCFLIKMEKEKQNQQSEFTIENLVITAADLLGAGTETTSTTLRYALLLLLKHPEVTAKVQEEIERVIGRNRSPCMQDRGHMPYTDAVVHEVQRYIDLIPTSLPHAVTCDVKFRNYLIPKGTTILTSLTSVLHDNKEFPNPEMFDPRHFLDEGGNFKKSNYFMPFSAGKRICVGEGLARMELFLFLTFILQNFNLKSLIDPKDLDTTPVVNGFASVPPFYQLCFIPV
sEH activator = increases human soluble epoxide hydrolase activity. purified human sEH enzymatic activity, activator screen. activation, % at 2 µM. 91,000 compounds, 0.04% hits. AID 717; in the data active means activation above about 37%
sEH inh = soluble epoxide hydrolase (human) inhibition; P34913; recombinant human sEH enzymatic activity assay; inhibition, % at 2 µM; 91,000 compounds, 0.34% hits; AID 707; in the data active means inhibition above about 80%
CYP2C19 act = cytochrome P450 2C19 (human) activation; P33261; recombinant CYP2C19, luciferin-H EGE luminescence; hits give high values; 0 = fully inhibited enzyme, 1 = untreated enzyme; activation factor at 5 µM; 96,000 tested, under 10 active;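 active means activation factor of at least 2 at 5 µM in the primary screen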;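 further: 0 = wells with 2.5 mM tranylcypromine and 1 = vehicle-only wells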
CYP2C9 inhib = blocks human cytochrome P450 2C9; 96,000 compounds, 20% hits; CYP2C9 Supersomes, luciferin-H conversion, luminescence; inhibition, % at 5 µM; P11712; AID 777;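 active means blocking of liver enzyme CYP2C9 beyond about 50% at 5 µM, limit read from the data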
* hit, by the source's call; . = no result shown. An excerpt weighted towards active compounds, which were near 27% of everything screened.

SMILES	CYP2C9 activ	CYP2C19 inhib	sEH activator	sEH inh	CYP2C19 act	CYP2C9 inhib
CCS(=O)(=O)c1ccc(C(=O)Nc2cccc(Cl)c2)c(Cl)c1Cl	1.3	0	16	-19	1	-30
O=C(NC(Nc1ncc(S(=O)(=O)c2ccc([N+](=O)[O-])cc2)s1)(C(F)(F)F)C(F)(F)F)c1ccc(Cl)cc1	0.1	12	7	-6	0.9	88*
CN(Cc1ccccc1)c1nc2c(c(=O)n(C)c(=O)n2C)n1CCCc1ccccc1	0	88*	0	-1	0.1	97*
COc1ccc2[nH]c3c(c2c1)CCn1c-3nc2ccccc2c1=O	0.6	75*	.	.	0.3	42
O=C(NCCCN=C1NS(=O)(=O)c2ccccc21)c1ccncc1	0.2	22	14	-11	0.8	80*
CCn1c(SCC(=O)n2nc(C)cc2C)nnc1-c1ccc2c(c1)OCO2	1.2	30	.	.	0.7	-20
CCOC(=O)CNC(=O)CSc1nnnn1-c1ccc(C)c(C)c1	2.6*	17	4	-4	0.8	-163
O=C(NCc1ccccc1)c1ccc(F)c(S(=O)(=O)N2CCOCC2)c1	0.8	4	-16	18	1	24
O=S(=O)(c1ccc(Cl)s1)N1CCc2ccccc2C1	0.9	67*	.	.	0.3	11
Cc1ccc(-c2noc(CCC(=O)NCC3CCCO3)n2)cc1 (configuration not stated)	1	-2	3	-4	1	-3
COc1ccc(N2CCN(c3nc(NCCO)nc(N4CCOCC4)n3)CC2)cc1	0.2	59*	6	-2	0.4	80*
CCN(CC)S(=O)(=O)c1ccc2c(c1)nc(SCc1nc3ccsc3c(=O)[nH]1)n2CC	0.3	22	6	-6	0.8	69*
Cc1ccc(C)c(S(=O)(=O)c2c(N)n(/N=C/c3ccco3)c3nc4ccccc4nc23)c1	0.1	63*	10	-11	0.4	86*
CSc1cc(-c2ccccc2)n(Cc2ccc(Cl)cc2Cl)c(=O)c1C#N	0.5	15	-3	2	0.8	51*
COC(=O)c1cc(-c2c[nH]c3ccccc23)n[nH]1	0.2	85*	3	-6	0.1	84*
CC1CCCCC1NC(=O)c1cc2c(s1)CS(=O)(=O)C2 (configuration not stated)	0.6	-7	.	.	1.1	41
O=S(=O)(Nc1ccccc1)c1ccc(Oc2ncc(C(F)(F)F)cc2Cl)cc1	0.8	7	-9	11	0.9	21
COc1cc(C)c(Cl)cc1S(=O)(=O)NCCCN1CCOCC1	1.3	66*	8	-6	0.3	-32
COCCN(Cc1cc2cc(C)ccc2nc1Cl)C(=O)Nc1ccccc1C	0.9	-2	-1	2	1	12
CCOCCN(C(=O)COC)c1cccc(OC)c1	1	20	19	-19	0.8	0
COc1cccc(C(=O)/C=C/c2ccc(SC)cc2)c1	0.6	92*	4	-3	0.1	40
CC1=C(C(N)=O)C(c2ccc(C)o2)C(C(N)=O)=C(C)N1	0.9	6	1	-1	0.9	7
Cc1nc2nc(SCC(=O)N3CCOCC3)nn2c(C)c1Cc1c(F)cccc1Cl	0.5	18	.	.	0.8	53*
Cc1nc2c(c3c1[nH]c1ccccc13)C(=O)CC(C)(C)C2	2.8*	39	2	1	0.6	-183
COc1ccc(CCNC(=O)C2CC(c3ccccc3[N+](=O)[O-])=NO2)cc1 (configuration not stated)	0.6	21	2	-4	0.8	40
SMILES	CYP2C9 activ	CYP2C19 inhib	sEH activator	sEH inh	CYP2C19 act	CYP2C9 inhib
CCS(=O)(=O)N1CCN(C(=O)c2ccco2)CC1	1.1	10	7	-5	0.9	-6
COc1ccc(C)cc1S(=O)(=O)N(CC(=O)O)c1ccc(C)cc1	0.6	15	-2	2	0.9	36
CCCC[n+]1ccn(-c2nc3ccccc3nc2[N-]S(=O)(=O)c2ccc(C)cc2)c1	0.3	25	8	-6	0.7	72*
COC(=O)c1ccc(C)c(NC(=O)CN(c2ccc3c(c2)OCO3)S(C)(=O)=O)c1	0.3	70*	2	-4	0.3	69*
COc1ccccc1S(=O)Cc1ccc(C(=O)NCc2ccccc2Cl)o1 (configuration not stated)	0.7	36	-43	44	0.6	26
CCOc1ccc(C(C)NC(=O)CCC(=O)O)cc1 (configuration not stated)	0.9	2	.	.	1	8
O=C1c2ccccc2C(=O)N1CCSc1nnc(-c2ccco2)n1Cc1ccccc1	0.3	97*	4	-1	0	65*
Cn1c(Oc2ccccc2)c(C=O)c2ccccc21	1.6	47	-7	7	0.5	-59
CC(C)CCNC(=O)CN(C)S(=O)(=O)c1cccc2nsnc12	0.5	25	4	-3	0.7	50*
COc1ccc(C(=O)CSc2nnc(-c3ccco3)n2C)cc1	1	25	11	-12	0.8	-5
C=CCN=C1SC(CC)C(=O)N1S(=O)(=O)c1ccc(C)cc1 (configuration not stated)	0.6	84*	12	-14	0.2	42
N#CC1=C2C=CC=CN2CC1=O	0.9	-7	1	-2	1.1	10
CCOC(=O)C1=C(CSc2nc3c(cc2C#N)CN(C)CC3)OC(N)=C(C#N)C1c1ccc(F)cc1 (configuration not stated)	0.1	92*	8	-11	0.1	86*
COC(=O)c1scc(C)c1N/N=C(\C)c1cc(F)c(Cl)cc1F	1.1	-17	-10	9	1.2	-10
Cc1cc(-c2cccnc2)c(C#N)c(SCc2cccc(F)c2)n1	1.8	69*	-2	4	0.3	-79
CCN1C(=O)/C(=C2\C=Cc3ccccc3N2CC)SC1=S	0.9	55*	-6	7	0.5	13
CCOC(=O)N1CCN(C(=O)CSc2nc3ccccc3c(=O)n2-c2ccccc2)CC1	0	56*	7	-7	0.4	98*
O=C(Nc1ccon1)c1cccc(S(=O)(=O)N2CCCC2)c1	0.8	34	-5	3	0.7	16
COc1ccc(CCn2c(N3CCN(Cc4ccccc4)CC3)nc3c2c(=O)[nH]c(=O)n3C)cc1	0.6	62*	3	-2	0.4	43
CC(C)(C)n1nnnc1C(c1cccs1)N(Cc1cccnc1)Cc1ccco1 (configuration not stated)	0.2	86*	5	-1	0.1	83*
CC(=O)Nc1ccc(-c2nnc(SCC(=O)NCc3ccco3)n2C)cc1	1.1	-17	6	-8	1.2	-7
COc1ccccc1-c1noc(-c2ccccc2)n1	0.9	52*	0	1	0.5	7
COc1ccc(OC)c(NC(=O)C2CCN(S(C)(=O)=O)CC2)c1	1.2	-2	14	-14	1	-23
O=C(c1ccccc1F)N(Cc1ccccc1)C1CCS(=O)(=O)C1 (configuration not stated)	0.9	32	9	-10	0.7	8
O=S(=O)(c1ccccc1)c1cnn(-c2ccccc2)c1-c1ccc(F)cc1	0.7	33	-9	12	0.7	32
